From PubChem
KCNQ2 block: KCNQ2 (rat) channel inhibition; O88943; CHO-K1 KCNQ2, FluxOR thallium flux, 20 min; stronger effect = lower value; B-score at 10 µM; 1.1% of 310,000 active;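 active = fluorescence ratio B-score at most minus 3 library SDs, with starting brightness B-score within 2 library SDs, cut at about -5.5 in these data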
KCNQ2 pot: KCNQ2 (rat) channel potentiation; O88943; AID 2239; 0.54% of 310,000 active; CHO-K1 KCNQ2, FluxOR thallium flux fluorescence; stronger effect = higher value; B-score at 10 µM;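 active = fluorescence ratio B-score at least 3 SD of library B-scores, with initial fluorescence B-score within 3 of them, cut at about 5.3 in these data; same plate scores as AID 2156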;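 note: B-score of peak minus minimum over baseline fluorescence ratio after K+ and Tl+ stimulus; positive B-score means potentiation of KCNQ2 with more thallium influx and brighter signal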
Kir21 conf inh: confirmation of mouse Kir2.1 potassium channel inhibitors; shares compounds with KCNQ2 pot; Kir2.1-expressing cells, FluxOR thallium flux fluorescence; stronger effect = lower value; Tl flux remaining, % of negative control (stronger effect = lower value), % at 10 µM; 41% of 2,300 active; AID 2032;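 active = Primary-screen hit whose thallium flux fell at least 3 control SD below untreated wells in both duplicates, with normal baseline fluorescence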
HEK293 ctr: alters thallium flux in parental HEK293 cells, Kir2.1 counter-screen; AID 2105; FluxOR thallium flux fluorescence; 0% = unstimulated blank wells; 19% of 2,300 active; shares compounds with KCNQ2 pot; FluxOR signal as % of negative control (100 = no effect), % at 10 µM;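 active = dye signal at least 3 control SD above or below untreated wells in both duplicates, raw fluorescence within 3, either direction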;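 note: percent is based on the flux ratio of peak minus minimum fluorescence over baseline F0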
CHO-K1 ctr: parental CHO-K1 activity in KCNQ2 potentiator counter-screen. shares compounds with KCNQ2 pot. parental CHO-K1 cells, FluxOR thallium flux fluorescence; zero = vehicle mean+3SD, 100% = vehicle-minus-blank window. activity increase over 3SD of controls, % at 10 µM. 43% of 1,200 active. AID 2282;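 active = signal rise of at least 3 SD above the untreated control mean, in both duplicate wells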;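 note: counter screen of KCNQ2 potentiator hits so any rise reflects channel-independent effects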
KCNQ1 sel pot: human KCNQ1 counter-target activity of KCNQ2 potentiators; 28% of 1,200 active; activation over 3SD threshold, % at 10 µM; shares compounds with KCNQ2 pot; CHO KCNQ1 stable, FluxOR thallium flux fluorescence; beyond 3SD, as % of vehicle-control signal;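 active = fluorescence ratio rise of at least 3 SD of vehicle wells above their mean, in both replicate wells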
Target sequence (P51787 whole entry, looked up): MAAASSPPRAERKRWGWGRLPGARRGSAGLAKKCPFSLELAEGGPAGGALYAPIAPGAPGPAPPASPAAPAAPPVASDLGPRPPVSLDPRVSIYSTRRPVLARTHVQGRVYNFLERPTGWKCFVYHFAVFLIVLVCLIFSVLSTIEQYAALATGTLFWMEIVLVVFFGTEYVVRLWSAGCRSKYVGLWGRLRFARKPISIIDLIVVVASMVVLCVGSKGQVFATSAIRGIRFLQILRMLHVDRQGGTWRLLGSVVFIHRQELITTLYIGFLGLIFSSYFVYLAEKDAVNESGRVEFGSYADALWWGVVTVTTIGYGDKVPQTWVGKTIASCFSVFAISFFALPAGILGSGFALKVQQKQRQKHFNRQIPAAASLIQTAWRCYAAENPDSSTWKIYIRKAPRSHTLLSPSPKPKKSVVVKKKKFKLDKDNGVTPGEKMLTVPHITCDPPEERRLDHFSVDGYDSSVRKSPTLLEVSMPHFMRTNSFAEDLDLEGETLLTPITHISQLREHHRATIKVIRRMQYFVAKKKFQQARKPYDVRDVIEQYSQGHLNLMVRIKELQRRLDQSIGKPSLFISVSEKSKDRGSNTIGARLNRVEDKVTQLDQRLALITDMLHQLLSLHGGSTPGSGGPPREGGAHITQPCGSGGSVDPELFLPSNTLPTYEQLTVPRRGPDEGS
KCNQ2 pot confirm: rat KCNQ2 channel potentiator confirmation; shares compounds with KCNQ2 pot; CHO-KCNQ2 cells, FluxOR thallium flux fluorescence; potentiation, less the hit threshold, % at 10 µM; 68% of 1,200 active; AID 2287;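 active = fluorescence ratio rising 3 SD or more over the vehicle control mean in both replicates, plus primary screen hit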;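 note: peak minus minimum thallium fluorescence divided by baseline after K/Tl stimulus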
Kir21 spec: tests whether KCNQ2 potentiators also affect mouse Kir2.1; shares compounds with KCNQ2 pot; HEK293 Kir2.1, FluxOR thallium flux fluorescence; activity over 3SD threshold, % at 10 µM; 2% of 1,200 active; AID 2345;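 active = fluorescence ratio rise of at least 3 SD above the vehicle-control mean, seen in both replicates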
KCNQ2 W236L pot: rat KCNQ2 W236L mutant potentiation by KCNQ2 potentiators | shares compounds with KCNQ2 pot | CHO KCNQ2-W236L, automated patch clamp current | current increase over 3SD of negative controls (%), stronger effect = higher value, % at 25 µM | 10% of 940 active;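 active = current increase at least 3 SD of the untreated controls above them in both duplicate recordings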
Of the large screens only hits and unclear results are named; the others gave an inactive call (follow-up assays come after a bar, where shown). In the library only some 1.6% were active in any assay of this set; here they are far more common.

COCCNC(=O)[C@H]1N2C(=O)c3ccccc3C2SC1(C)C (some centres not stated)	none (no result: KCNQ2 pot)
CC(C)C(=O)Nc1cc2c3c(c1)CCN3C(=O)CC2	none (no result: KCNQ2 pot)
NC(=O)C1CCN(Cc2nc3cc(C(F)(F)F)ccc3c(=O)[nH]2)CC1	none
Cc1cccc(COCC(Cc2ccccc2)N2CCN(C(=O)c3cccc(Cl)c3)CCC2=O)c1 (configuration not stated)	none (no result: KCNQ2 pot)
COC(=O)c1ccc(CSc2nnc(C)n2N)o1	none
CCN(Cc1ccccc1)Cc1nnnn1Cc1ccccc1	none (no result: KCNQ2 pot) | Kir21 conf inh 38% | HEK293 ctr 69%
Cc1ccc(C(=O)NC2(O)C(=O)c3ccccc3C2=O)cc1C	KCNQ2 pot 5.69 | Kir21 conf inh inactive | HEK293 ctr inactive | CHO-K1 ctr inactive | KCNQ1 sel pot inactive | KCNQ2 pot confirm inactive | Kir21 spec inactive | KCNQ2 W236L pot 21.6%
CCCCN(C)CCNC(=O)CN1C(=O)CSc2ccc(S(=O)(=O)N3CCCC3)cc21	none
CC(CCN1C(Nc2ccccc2)=NC[C@@H]1Cc1ccccc1)c1ccccc1 (some centres not stated)	none (no result: KCNQ2 pot) | Kir21 conf inh 46.0% | HEK293 ctr 128.5%
COc1cc(CNCCCN2CCOCC2)cc(Br)c1OCc1ccc(Cl)cc1	none (no result: KCNQ2 pot) | Kir21 conf inh 33.0% | HEK293 ctr inactive
COc1ccc(NC(=O)CC23CC4CC(CC(Br)(C4)C2)C3)c(OC)c1	KCNQ2 pot 16.1 | Kir21 conf inh inactive | HEK293 ctr inactive | CHO-K1 ctr inactive | KCNQ1 sel pot 2.8 | KCNQ2 pot confirm 72.3 | Kir21 spec inactive | KCNQ2 W236L pot inactive
C=CCOc1ccc(/C=C2\SC(=S)N(NS(=O)(=O)c3ccc(C)cc3)C2=O)cc1	KCNQ2 pot 7.7 | Kir21 conf inh inactive | HEK293 ctr 158% | CHO-K1 ctr 17 | KCNQ1 sel pot inactive | KCNQ2 pot confirm 17 | Kir21 spec inactive | KCNQ2 W236L pot inactive
COC(=O)C1=C(C)NC(=O)/C1=C\N(C)C	none (no result: KCNQ2 pot)
Cc1ccc(C2C3=C(NCCN=C3c3ccccc3)C(=O)N2c2ccccc2)cc1 (configuration not stated)	none (no result: KCNQ2 pot) | Kir21 conf inh inactive | HEK293 ctr inactive
Cc1ccc(CSc2[nH]c(=O)ncc2C)cc1	none
COc1ccc(Cl)cc1C(=O)n1cnc2ccccc21	none (no result: KCNQ2 pot)
Cc1ccc(-c2csc(NC(=O)c3cc([N+](=O)[O-])ccc3N3CCOCC3)n2)cc1	none (no result: KCNQ2 pot)
Cn1cc(C(C[N+](=O)[O-])c2ccccc2)c2ccccc21 (configuration not stated)	none (no result: KCNQ2 pot)
COc1ccccc1C(=O)Nc1nnc(-c2ccc(F)cc2)s1	none (no result: KCNQ2 pot)
CCNS(=O)(=O)c1ccc2c(c1)NCC2	none
CCC(C(=O)OCC(=O)N(CCOC)c1c(N)n(Cc2ccccc2)c(=O)[nH]c1=O)c1ccccc1 (configuration not stated)	none (no result: KCNQ2 pot)
CCOC(=O)CSC1=C(C#N)C(c2ccc(Cl)cc2)CC(=O)N1 (configuration not stated)	none | Kir21 conf inh 47.0% | HEK293 ctr inactive
FC(F)(F)c1cnc(Oc2ccc(-c3nnco3)cc2)c(Cl)c1	none (no result: KCNQ2 pot)
COc1ccc(OC)c(NC(=O)C(=O)NNC(=O)C23CC4CC(CC(C4)C2)C3)c1	KCNQ2 pot 8.7 | Kir21 conf inh inactive | HEK293 ctr 272% | CHO-K1 ctr inactive | KCNQ1 sel pot inactive | KCNQ2 pot confirm 7.5 | Kir21 spec inactive | KCNQ2 W236L pot inactive
Cc1cc(C)c2nc(C)cc(N/N=C/c3ccc(O)cc3)c2c1	KCNQ2 block -8.07 | Kir21 conf inh inactive | HEK293 ctr inactive
O=C(C1CC2C=CC1C2)N1CCN(c2ccccc2)CC1 (configuration not stated)	none (no result: KCNQ2 pot)
O=C(CSc1ccccc1)N(c1ccc(Br)cc1)c1nccs1	none (no result: KCNQ2 pot)
